Source: PubChem BioAssay (National Center for Advancing Translational Sciences (NCATS))
Rows were chosen to be rich in hits. Some 12% of all compounds tested hit in one or more screens of this group.
PLK1 PBD block – qHTS for Inhibitors of PLK1-PDB (polo-like kinase 1 - polo-box domain): Primary Screen. Serine/threonine-protein kinase PLK1 (Homo sapiens), P53350. Plk1 PBD binding of FITC phosphopeptide, fluorescence polarization. Potency, µM, usual class: inhibitors. actives 2.8% (n = 360,000). AID 720504, 2013; note: series mostly up to about 57 µM; nearly all actives have a fitted effect of over 65% in size
PI5P4Ka inh – qHTS for Inhibitors of phosphatidylinositol 5-phosphate 4-kinase (PI5P4K). Phosphatidylinositol 5-phosphate 4-kinase type-2 alpha (Homo sapiens), P48426. PI5P4Kalpha enzyme, ADP-Glo luminescence, 60 min; hits give low values. max response, %. actives 1.2% (n = 330,000); active = max response of -50% or lower; inconclusive = between -30% and -50%; inactive = -30% or higher; note: value at the top dose of about 77 µM
Target sequence (P48426 whole entry, looked up): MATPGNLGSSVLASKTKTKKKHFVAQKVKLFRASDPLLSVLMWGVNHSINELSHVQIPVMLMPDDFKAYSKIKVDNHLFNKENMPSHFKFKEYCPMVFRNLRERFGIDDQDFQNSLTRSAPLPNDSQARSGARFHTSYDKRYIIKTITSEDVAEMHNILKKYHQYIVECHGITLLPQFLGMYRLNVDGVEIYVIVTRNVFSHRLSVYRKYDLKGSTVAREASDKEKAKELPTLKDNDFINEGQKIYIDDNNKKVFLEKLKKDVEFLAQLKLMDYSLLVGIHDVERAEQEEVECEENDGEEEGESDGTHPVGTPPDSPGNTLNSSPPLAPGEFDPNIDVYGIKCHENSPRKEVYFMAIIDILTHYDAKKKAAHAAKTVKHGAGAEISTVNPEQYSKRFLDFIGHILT
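Quantitative HTS of the MLSMR library against PI5P4Kalpha with substrate. ATP added last at 5 microM final; room temperature, 60 minutes. Remaining ATP depleted, ADP converted and read as luminescence.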
JMJD2A Tudor inh – qHTS Assay for Inhibitors of JMJD2A-Tudor Domain; Lysine-specific demethylase 4A (Homo sapiens), O75164; AlphaScreen JMJD2A-Tudor / H3K4me3 peptide binding; Potency, µM (highest dose often 114 µM), actives largely listed as inhibitors; actives 4.4% (n = 390,000); AID 504339, 2011; note: nearly all actives have a fitted effect of over 50% in size
HP1b binding inh – HTS for Inhibitors of HP1-beta Chromodomain Interactions with Methylated Histone Tails | AID 540317, 2011 | AlphaScreen HP1-beta / biotin-H3K9me3 peptide binding | actives 0.56% (n = 390,000) | Chromobox protein homolog 1 (Homo sapiens), P83916 | Potency, µM (doses to about 114 µM), most hits filed as inhibitors; note: nearly all actives have a fitted effect of over 70% in size
Target sequence (P83916 whole entry, looked up): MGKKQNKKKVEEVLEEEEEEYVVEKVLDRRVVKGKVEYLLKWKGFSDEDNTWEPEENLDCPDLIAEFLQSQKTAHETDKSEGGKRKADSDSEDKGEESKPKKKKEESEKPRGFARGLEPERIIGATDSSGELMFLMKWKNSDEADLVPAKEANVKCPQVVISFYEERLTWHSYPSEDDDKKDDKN
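Compound inhibition of the preformed complex between 50 nM HP1-beta and 50 nM biotinylated H3K9me3 peptide was read by AlphaScreen. Buffer was PBS pH 7.4 with 0.01% Tween-20. Incubations ran 30 min at room temperature, with 10 ug/mL donor/acceptor beads.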
G9a block – qHTS Assay for Inhibitors of Histone Lysine Methyltransferase G9a | Histone-lysine N-methyltransferase EHMT2 (Homo sapiens), Q96KQ7 | G9a H3K9 monomethylation, AlphaScreen, 2 h | Potency, µM (highest dose often 102 µM), actives largely listed as inhibitors | actives 8.8% (n = 350,000) | AID 504332, 2011; note: nearly all actives have a fitted effect of over 75% in size
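Step 1: enzyme (final 20 nM) with compound, 15 min RT. Step 2: substrate peptide 500 nM and SAM 20 uM, 2 h RT. Step 3: anti-H3K9me1 antibody and AlphaScreen beads, 10 min, then plate read.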
BAZ2B inh – qHTS Assay for Inhibitors of BAZ2B | actives 4.4% (n = 360,000) | AlphaScreen BAZ2B-H3K14Ac peptide displacement | Potency, µM (highest dose often 114 µM), hits mostly inhibitors | Bromodomain adjacent to zinc finger domain protein 2B (Homo sapiens), Q9UIF8 | AID 504333, 2011; note: nearly all actives have a fitted effect of over 60% in size
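AlphaScreen displacement: compounds (up to 110uM) incubated 30 min at room temperature with a preformed 50 nM BAZ2B/50 nM biotinylated H3K14Ac peptide complex in PBS pH 7.4 with Tween-20. Donor and acceptor beads at 10 ug/mL final added, 20 min light-protected before reading.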
Hits are given with their value; - = inactive; ? = inconclusive; . = no result shown; ! = not active in a repeat; [ ] = remark or other dose. Unless noted, calls come from the whole dose curve; as a rule, active = well fitted curve in the direction sought with a large enough effect; inconclusive = small, poorly fitted or top-dose-only effect, or another doubt; inactive = no such curve, though single readings can be large; an effect the other way counts as inactive or inconclusive.

SMILES	PLK1 PBD block	PI5P4Ka inh	JMJD2A Tudor inh	HP1b binding inh	G9a block	BAZ2B inh
N[C@H](C(=O)N[C@@H]1C(=O)N2C(C(=O)O)=C(Cl)CS[C@@H]12)c1ccccc1	.	.	.	.	8.9µM!	.
CN(C)CCOC(c1ccc(Cl)cc1)c1ccccn1 (stereo not drawn)	-	-	-	-	44.7µM!	-
O=C1CC(c2ccccc2)CC2=C1C1(CCCCC1)N=C(Nc1nc3ccccc3o1)N2 (stereo not drawn)	.	.	-	.	.	.
CCc1ccc(CNc2ccc3c(c2)ncn3CC)cc1	-	-	45µM	?	11µM	?
CCC1CCCCN1CCCNC(=O)c1cc2c(Cl)nc3ccc(C)cc3c2s1 (stereo not drawn)	.	.	-	-	-	-
CCN(CC)S(=O)(=O)c1ccc(N2CCCC2)c(NS(=O)(=O)c2ccc([N+](=O)[O-])cc2)c1	-	-	-	-	10µM	-
CCOC(=O)C(=O)N1CCN(c2nc(-c3ccc(Cl)cc3)cs2)CC1	-	-	-	?	39.8µM	?
CCn1nc([N+](=O)[O-])c(C(C#N)c2nc3cc(C(F)(F)F)ccc3s2)c(Cl)c1=O (stereo not drawn)	24µM	.	28µM	22µM	11µM	11µM
O=C(Nc1ccc(S(=O)(=O)N(Cc2ccccc2)c2ccccc2)cc1)c1ccc(F)cc1	.	.	-	-	-	-
COc1ccccc1CNC(=O)c1cc2cccc3c2n1CC(C)S3 (stereo not drawn)	.	.	-	-	-	-
COc1ccc2oc(=O)c(-c3cn4c(n3)sc3cc(F)ccc34)cc2c1	.	.	-	-	-	-
CCc1ccc(NC(=O)C2C3CCC(O3)C2C(=O)O)cc1 (stereo not drawn)	-	-	-	-	.	-
O=C(O)c1cccc(N2C(=O)C3CC=CCC3C2=O)c1 (stereo not drawn)	-	.	-	-	-	-
Cc1sc2ncn(CC(=O)NCC(=O)N3CCN(c4ccccc4F)CC3)c(=O)c2c1C	-	-	-	-	-	-
Oc1ccc(Cl)cc1CNCC1CCCO1 (stereo not drawn)	-	-	3.2µM	?	-[2.33 µM]	50µM
Cc1cccn2c(=O)c3cc(C#N)c(=O)n(-c4nnc(SCc5ccc(F)cc5)s4)c3nc12	.	.	-	-	-	-
Cc1cccc(N2C(=O)CC(N3CCN(Cc4ccc(Cl)cc4)CC3)C2=O)c1 (stereo not drawn)	-	-	-	-	39.8µM	-
Nc1ccc(Br)c2cccnc12	8.4µM	-	-	-	32µM	-
CC(C)Oc1ccc(C(=O)Nc2nnc3n2CCS3)cc1	.	.	-	-	-	-
CCOC(=O)c1[nH]c2ccccc2c1NC(C)=O	-	-	-	-	-[12.7 µM]	-
Cc1ccc2[nH]c(CSc3nnc(NC(=O)c4ccccc4C)s3)cc(=O)c2c1	.	.	-	-	-	56µM
O=[N+]([O-])/C=C/c1cc2ccccc2[nH]1	?	-	-	-	17.8µM	-
COc1ccc(NS(=O)(=O)c2cc(NC(=O)c3cccnc3Cl)ccc2N2CCCC2)cc1	-	-	?	-	44.7µM	-
COC(=O)c1cccc(N2C(=O)C(Cl)=C(N3CCOCC3)C2=O)c1	-	-	-	-	50µM	-
CC(=O)c1ccc(OCCCC(=O)NNC(=O)c2ccccn2)cc1	-	-	-	-	?	-
SMILES	PLK1 PBD block	PI5P4Ka inh	JMJD2A Tudor inh	HP1b binding inh	G9a block	BAZ2B inh
COc1cccc(C2C=C(c3ccc(OC)cc3OC)Nc3nnnn32)c1 (stereo not drawn)	-	-	-	-	45µM	-
COc1cc(/C=C/CN2CCN(CCC(C)C)C(CCO)C2)ccc1O (stereo not drawn)	-	-	-	-	71µM	-
COc1ccc(/C=N/n2cnc3c([nH]c4ccccc43)c2=O)cc1COc1ccccn1	.	.	.	.	-	56µM
CC1CC(C)CN(C(=O)c2cccc3c2-c2ccccc2C3=O)C1 (stereo not drawn)	-	-	-	-	?	-
O=C(CCn1cnc2onc(-c3ccc(F)cc3)c2c1=O)N1CCN(c2ccccc2)CC1	.	.	?	-	?	-
CN(C)C=Nc1ccccc1C1C=NNC1=O (stereo not drawn)	.	.	.	.	39.8µM	-
CCOc1ccc(S(=O)(=O)N/N=C(\C)c2ccc(OC)cc2OC)cc1	15µM	-	-[11.4 µM]	?	?	-
CCCC(N)CCCCCC(=O)O (stereo not drawn)	-	-	-	-	-	-
CCC(=O)C1=C(c2ccc(F)cc2)N(C(=O)CC)n2c(nnc2-c2ccc(OC)cc2)S1	.	.	-	-	-	-
Cc1ccsc1/C=N/N=C/c1sccc1C	-	-	-	-	-[0.501 µM]	-
COc1ccc(N2CCN(C(=O)COC(=O)c3ccc(CSC)o3)CC2)cc1	-	-	-	-	16µM	?
CN(C)C(=O)c1cc(C(=O)c2ccccc2Br)c[nH]1	-	-	-	-	-	-
O=C(NCCOc1ccc(F)cc1)C1CCC(=O)N(CCN2CCOCC2)C1 (stereo not drawn)	-	-	-	-	45µM	-
CCSc1ccc(C(=O)NCC(=O)O)cc1	?	-	-	-	.	-
CCOc1ccccc1NC(=O)c1ccc(S(=O)(=O)N2CCOCC2)cc1	-	-	-	-	-	-
O=[N+]([O-])c1ccc(Sc2cccc[n+]2[O-])c2nonc12	0.95µM	-53	20µM	7.9µM	0.5µM	56µM
COCCN(Cc1ccc(C)c(Br)c1)C(=O)Cn1cnc(S(=O)(=O)N2CCCC2)c1	9.47µM	-	?	-	-	-
O=S1(=O)CCC(NC(=S)NCCNC(=S)NC2CCS(=O)(=O)C2)C1 (stereo not drawn)	-	-	-	-	50µM	-
O=c1cc(O)nc(-c2ccc(Cl)cc2)s1	?	-	-	-	28.2µM	-
CCC1=NN2C(=N)/C(=C\c3ccc(SCc4ccco4)o3)C(=O)N=C2S1	?	-52	?	-	7.1µM	50µM
Cc1ccc(S(=O)(=O)n2nc(-c3ccccc3)nc2NCc2ccc(Cl)cc2)cc1	.	.	-	-	-	-
Cc1ccc(NCc2cccnc2)c(Br)c1	-	-	3.2µM	?	14µM	79µM
COc1cccc(OC)c1OC(=O)c1ccccc1	-	-	-	-	.	.
Cc1ccc(C(=O)Nc2cccc([N+](=O)[O-])c2)cc1S(=O)(=O)Nc1cccc(C(=O)O)c1	15µM	-	-[11.4 µM]	-	?	-
